# Source: paper PMC6451091, “NextPBM: a platform to study cell-specific transcription factor binding and cooperativity”
# The full ranking holds about 3,700 sequences; the median of “z-score” is about 4, and the highest 2% start at about 8.4. For the sample, the highest values were picked, then their nearest neighbours and some sequences at random.
# Assays:
# PU.1 (IVT) [1] = target: PU.1 (IVT) (UniProt P17947 1-270); assay: protein-binding microarray (PBM); 20 mM HEPES pH 7.9, 100 mM NaCl, 1 mM DTT, 0.2 mg/mL BSA, 0.02% Triton X-100, 2% milk, 0.4 mg/mL salmon testes DNA; 1 h; temperature not stated; high values mean tight binding; conditions: dsDNA, one strand shown
# How it was run: (§1)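 PU.1, full-length and untagged, came from coupled human in vitro transcription/translation and was bound for 1 h to double-stranded DNA microarrays of 20-bp genomic sites and single-nucleotide variants in HEPES pH 7.9, 100 mM NaCl, 2% milk and salmon testes DNA. After antibody detection, the values were taken as z-scores of scanned fluorescence normalised by linear regression.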
# PU.1 (IVT) [2] = target: PU.1 (IVT) (UniProt P17947 1-270); assay: as above; conditions: dsDNA, one strand shown; remark: listed apart in the source
# How it was run: as §1
Sequence,binding signal (PU.1 (IVT) [1]),binding signal (PU.1 (IVT) [2])
GCCTAGCACGAAAGGAGGAAGTGAAACTGGTGCTAGGTCTTGATTCGCTTGACGCTGCTG,6.19 z-score,
GCCTAGCACCAAATGAGGAATTGATGCGGGTGCTAGGTCTTGATTCGCTTGACGCTGCTG,2.8 z-score,
GCCTAGCACCAGAAAAGGAAGTAAGCCACGTGCTAGGTCTTGATTCGCTTGACGCTGCTG,,3.98 z-score
GCCTAGCACAAAAAGAGGAAGTGACTTCAGTGCTAGGTCTTGATTCGCTTGACGCTGCTG,,8.34 z-score
GCCTAGCACAAAAAAAGGAAGTACAGTAAGTGCTAGGTCTTGATTCGCTTGACGCTGCTG,,6.54 z-score
GCCTAGCACAAAAGAGGGAAGTGACATTCGTGCTAGGTCTTGATTCGCTTGACGCTGCTG,5.89 z-score,
GCCTAGCACAAAAAGAGGAAGTACATTAAGTGCTAGGTCTTGATTCGCTTGACGCTGCTG,,8.68 z-score
GCCTAGCACGCAAAGAGGAAGTGACTCAAGTGCTAGGTCTTGATTCGCTTGACGCTGCTG,,6.81 z-score
GCCTAGCACAAAAAGAGGAAGTGACTCACGTGCTAGGTCTTGATTCGCTTGACGCTGCTG,,8.49 z-score
GCCTAGCACGATTTGAGGAAATGAAACTTGTGCTAGGTCTTGATTCGCTTGACGCTGCTG,3.79 z-score,
GCCTAGCACAAAAAGGGGAAGTCATCTATGTGCTAGGTCTTGATTCGCTTGACGCTGCTG,,8.05 z-score
GCCTAGCACAATATGAGGAAGTGCTCTAGGTGCTAGGTCTTGATTCGCTTGACGCTGCTG,6.67 z-score,
GCCTAGCACTTACACAGGAAGTGCTGGCAGTGCTAGGTCTTGATTCGCTTGACGCTGCTG,2.14 z-score,
GCCTAGCACAAAAAGAGGAAGTGCTACTTGTGCTAGGTCTTGATTCGCTTGACGCTGCTG,,8.88 z-score
GCCTAGCACAAAAAGAGGAAGAGAAACTTGTGCTAGGTCTTGATTCGCTTGACGCTGCTG,,6.04 z-score
GCCTAGCACAAAATGAGGAAGTCATTCTTGTGCTAGGTCTTGATTCGCTTGACGCTGCTG,,8.35 z-score
GCCTAGCACAAAAAGAGGAAGTCCTATTTGTGCTAGGTCTTGATTCGCTTGACGCTGCTG,,8.54 z-score
GCCTAGCACAAAAACAGGAAGTCCTATTCGTGCTAGGTCTTGATTCGCTTGACGCTGCTG,,7.91 z-score
GCCTAGCACAAAAAGAGGAAGTCATTCTTGTGCTAGGTCTTGATTCGCTTGACGCTGCTG,,8.71 z-score
GCCTAGCACAAAAAGAGGAAGAGGCGCTTGTGCTAGGTCTTGATTCGCTTGACGCTGCTG,,5.63 z-score
GCCTAGCACACAAAGAGGAAGTCCCATTTGTGCTAGGTCTTGATTCGCTTGACGCTGCTG,,7.29 z-score

Sequence,binding signal (PU.1 (IVT) [1]),binding signal (PU.1 (IVT) [2])
GCCTAGCACAAAAATAGGAAATGAAAGTAGTGCTAGGTCTTGATTCGCTTGACGCTGCTG,3 z-score,
GCCTAGCACGAAAGAGGGAAGTGGGCATAGTGCTAGGTCTTGATTCGCTTGACGCTGCTG,,4.48 z-score
GCCTAGCACGCAGGGAGGAAGTGGGGAAGGTGCTAGGTCTTGATTCGCTTGACGCTGCTG,3.42 z-score,
GCCTAGCACCAAAAAGGGAAGTGCATGCTGTGCTAGGTCTTGATTCGCTTGACGCTGCTG,,6.52 z-score
GCCTAGCACAGCATGAGGAAGTGTCAGATGTGCTAGGTCTTGATTCGCTTGACGCTGCTG,4.45 z-score,
GCCTAGCACTTGAAAAGGAAGTGCAACAAGTGCTAGGTCTTGATTCGCTTGACGCTGCTG,,2.73 z-score
GCCTAGCACTGAAAGAGGAACTCTCACATGTGCTAGGTCTTGATTCGCTTGACGCTGCTG,,4.89 z-score
GCCTAGCACAAAAAGAGGAAGTCTTTTATGTGCTAGGTCTTGATTCGCTTGACGCTGCTG,,8.71 z-score
GCCTAGCACAAAAAGAGGAAGAGGAATAGGTGCTAGGTCTTGATTCGCTTGACGCTGCTG,5.98 z-score,
GCCTAGCACAAAAAAAGGAAGTCAAAGTCGTGCTAGGTCTTGATTCGCTTGACGCTGCTG,,6.75 z-score
GCCTAGCACAAAAAGAGGAAGTGGTTGTCGTGCTAGGTCTTGATTCGCTTGACGCTGCTG,,8.71 z-score
GCCTAGCACAAAAGAAGGAAGTGGTTTATGTGCTAGGTCTTGATTCGCTTGACGCTGCTG,6.15 z-score,
GCCTAGCACAAAAAGAGGAAGTGCTTTTCGTGCTAGGTCTTGATTCGCTTGACGCTGCTG,,8.49 z-score
GCCTAGCACCAAAAGAGGAAGTCATTTATGTGCTAGGTCTTGATTCGCTTGACGCTGCTG,,8.11 z-score
GCCTAGCACAAAAGGAGGAAGTGGTTACAGTGCTAGGTCTTGATTCGCTTGACGCTGCTG,6.37 z-score,
GCCTAGCACAAAAAGAGGAAGAGAGAAAAGTGCTAGGTCTTGATTCGCTTGACGCTGCTG,5.63 z-score,
GCCTAGCACAACAAGAGGAAGTGGCTTTCGTGCTAGGTCTTGATTCGCTTGACGCTGCTG,,5.51 z-score
GCCTAGCACAAAAAAAGGAAGTGGTGGTTGTGCTAGGTCTTGATTCGCTTGACGCTGCTG,,6.87 z-score
GCCTAGCACAAAAAGAGGAAGTCGTTTTCGTGCTAGGTCTTGATTCGCTTGACGCTGCTG,,8.57 z-score
GCCTAGCACTATTTGAGGAAGTGTGAGAAGTGCTAGGTCTTGATTCGCTTGACGCTGCTG,,5.91 z-score
GCCTAGCACTAAAGAGGGAAGTGGGAGCCGTGCTAGGTCTTGATTCGCTTGACGCTGCTG,,3.74 z-score

Sequence,binding signal (PU.1 (IVT) [1]),binding signal (PU.1 (IVT) [2])
GCCTAGCACGGAAAGTGGAACTGAAACTTGTGCTAGGTCTTGATTCGCTTGACGCTGCTG,1.93 z-score,
GCCTAGCACGAAAAGAGGATGTGGATCTGGTGCTAGGTCTTGATTCGCTTGACGCTGCTG,3.52 z-score,
GCCTAGCACAAAAACAGGAACTGGCCAGGGTGCTAGGTCTTGATTCGCTTGACGCTGCTG,5.89 z-score,
GCCTAGCACCGAATGAGGAACTGATGCGGGTGCTAGGTCTTGATTCGCTTGACGCTGCTG,5.03 z-score,
GCCTAGCACGAAAAGAGGAAGTCACATTGGTGCTAGGTCTTGATTCGCTTGACGCTGCTG,,8.32 z-score
GCCTAGCACGAGAAGAGGAAGTCAAATAAGTGCTAGGTCTTGATTCGCTTGACGCTGCTG,5.64 z-score,
GCCTAGCACGAAAAGAGGAAGTCAGATTAGTGCTAGGTCTTGATTCGCTTGACGCTGCTG,,8.07 z-score
GCCTAGCACAATAAGAGGAAGTCAAAATAGTGCTAGGTCTTGATTCGCTTGACGCTGCTG,6.65 z-score,
GCCTAGCACGAAAAGAGGAAGTCACATTAGTGCTAGGTCTTGATTCGCTTGACGCTGCTG,,8.62 z-score
GCCTAGCACGAAAAGAGGAAGTCAAATTAGTGCTAGGTCTTGATTCGCTTGACGCTGCTG,,8.43 z-score
GCCTAGCACAAAAAGAGGAAGTCAAATAAGTGCTAGGTCTTGATTCGCTTGACGCTGCTG,,8.51 z-score
GCCTAGCACGAAATGAGGAAGTCAAATTAGTGCTAGGTCTTGATTCGCTTGACGCTGCTG,,7.71 z-score
GCCTAGCACAAAAAGAGGAAGTCAAATTAGTGCTAGGTCTTGATTCGCTTGACGCTGCTG,,8.57 z-score
GCCTAGCACGAAAAGAGGAAGTCAAAATAGTGCTAGGTCTTGATTCGCTTGACGCTGCTG,,8.29 z-score
GCCTAGCACAAAAAGAGGAAGTCAAATTGGTGCTAGGTCTTGATTCGCTTGACGCTGCTG,,8.3 z-score
GCCTAGCACAAAAAAAGGAAGTGGAATTAGTGCTAGGTCTTGATTCGCTTGACGCTGCTG,,6.73 z-score
GCCTAGCACGCTTTAGGGAACTACTGTGGGTGCTAGGTCTTGATTCGCTTGACGCTGCTG,3.58 z-score,
GCCTAGCACCCTAAAGGGAAGTGTAAATAGTGCTAGGTCTTGATTCGCTTGACGCTGCTG,3.27 z-score,
GCCTAGCACCAAATCAGGAACTGATGCGGGTGCTAGGTCTTGATTCGCTTGACGCTGCTG,3.39 z-score,
GCCTAGCACTTTTATCAGGAAATGACTGGGTGCTAGGTCTTGATTCGCTTGACGCTGCTG,0.896 z-score,
GCCTAGCACTCAGGAGGGAAGTGAAGAAAGTGCTAGGTCTTGATTCGCTTGACGCTGCTG,,2.65 z-score

Sequence,binding signal (PU.1 (IVT) [1]),binding signal (PU.1 (IVT) [2])
GCCTAGCACAGATTGTGGAAGTACTGTGAGTGCTAGGTCTTGATTCGCTTGACGCTGCTG,,2.73 z-score
GCCTAGCACAGAATAGGGAAGTGAGAAATGTGCTAGGTCTTGATTCGCTTGACGCTGCTG,,6.39 z-score
GCCTAGCACCAGAAAAGGAAGTGGGGGTGGTGCTAGGTCTTGATTCGCTTGACGCTGCTG,3.51 z-score,
GCCTAGCACCTGGGAGGGAACTGAAACTCGTGCTAGGTCTTGATTCGCTTGACGCTGCTG,0.859 z-score,
GCCTAGCACTGGAAGAGGAAGTGGCACTGGTGCTAGGTCTTGATTCGCTTGACGCTGCTG,5.78 z-score,
GCCTAGCACCTTTTAAGGAAGTGCTCACTGTGCTAGGTCTTGATTCGCTTGACGCTGCTG,4.92 z-score,
GCCTAGCACGAAAAGAGGAAGTTGGACATGTGCTAGGTCTTGATTCGCTTGACGCTGCTG,,8.75 z-score
GCCTAGCACGAAAAGAGGAAATGGGGAGTGTGCTAGGTCTTGATTCGCTTGACGCTGCTG,5.14 z-score,
GCCTAGCACGAAAAGGGGAAGTTGGGTTGGTGCTAGGTCTTGATTCGCTTGACGCTGCTG,,8.21 z-score
GCCTAGCACGAAAAGAGGAAGTTGGGGAAGTGCTAGGTCTTGATTCGCTTGACGCTGCTG,,8.94 z-score
GCCTAGCACGAAAAAAGGAAGTAGTATAAGTGCTAGGTCTTGATTCGCTTGACGCTGCTG,,6.96 z-score
GCCTAGCACGAAAAGAGGAAGTAGGATAAGTGCTAGGTCTTGATTCGCTTGACGCTGCTG,,8.46 z-score
GCCTAGCACGAAGTAGGGAAGTGAAAGAGGTGCTAGGTCTTGATTCGCTTGACGCTGCTG,3.36 z-score,
GCCTAGCACGAAAAGAGGAAGTCTTGCATGTGCTAGGTCTTGATTCGCTTGACGCTGCTG,,8.22 z-score
GCCTAGCACGAAAAGAGGAAGCCCATGTGGTGCTAGGTCTTGATTCGCTTGACGCTGCTG,,5.2 z-score
GCCTAGCACGAAAAGAGGAAGTGAGAAACGTGCTAGGTCTTGATTCGCTTGACGCTGCTG,,8.29 z-score
GCCTAGCACGAAAAGAGGAAGTTGCTTACGTGCTAGGTCTTGATTCGCTTGACGCTGCTG,,9.03 z-score
GCCTAGCACGAAAAGAGGAAGAGTCTTAGGTGCTAGGTCTTGATTCGCTTGACGCTGCTG,5 z-score,
